Rows were chosen to be rich in hits. Some 9.4% of all compounds tested hit in one or more screens of this group.
NPC1 promoter act = qHTS Assay for NPC1 Promoter Activators. Huh7 NPC1 promoter luciferase reporter, 24 h. Potency, µM (doses to about 9.22 µM), usual class: activators. 320,000 tested, 2.4% active; note: nearly all actives have a fitted effect of over 60% in size
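Stable NPC1-promoter luciferase Huh7 line; cpd (DMSO) 24 h, 37 °C, 5% CO2; Amplite luciferase reagent 10 min RT; luminescence readout. qHTS format.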
ELG1 repair inh = qHTS screen for small molecules that inhibit ELG1-dependent DNA repair in human embryonic kidney (HEK293T) cells expressing luciferase-tagged ELG1; HEK293T ELG1-luciferase reporter, luminescence, 16 h; DNA damage induced by 5-fluorouridine; Potency, µM (top dose mostly 46.1 µM), most hits filed as inhibitors; 330,000 tested, 2.3% active; note: nearly all actives have a fitted effect of over 55% in size
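HEK293T cells expressing luciferase-tagged ELG1 (2,000/well) received 5-Fluorouridine plus compound or DMSO for 16 hr at 37 °C. Luciferase was read by ONE-Glo luminescence after 30 min at room temperature.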
ELG1 genotoxic = qHTS screen for small molecules that induce genotoxicity in human embryonic kidney (HEK293T) cells expressing luciferase-tagged ELG1 | HEK293T ELG1-luciferase reporter, luminescence, 16 h | AID 504466, 2011 | Potency, µM (series often up to 46 µM), most hits filed as activators | 330,000 tested, 1.3% active; note: nearly all actives have a fitted effect of over 60% in size
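Genotoxicity was scored as increased ELG1-luciferase reporter signal, measured by ONE-Glo luminescence (30 min, room temperature). Compound or vehicle exposure of the HEK293T reporter cells lasted 16 hr at 37°C.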
Rab9 prom act = qHTS Assay for Rab9 Promoter Activators. Huh7 Rab9 promoter-luciferase reporter, luminescence, 24 h. Potency, µM (top dose mostly 9.22 µM), most hits filed as activators. 320,000 tested, 2.8% active; note: nearly all actives have a fitted effect of over 60% in size
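Using Huh7 cells stably transfected with Rab9 promoter–luciferase, compounds were incubated 24 h at 37 °C, 5% CO2; luciferase luminescence was read 10 min after reagent addition.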
FLuc counter = qHTS profiling assay for firefly luciferase inhibitor/activator using purifed enzyme and Km concentrations of substrates (counterscreen for miR-21 project). Potency, µM (doses to about 57.5 µM), hits mostly inhibitors. Luciferin 4-monooxygenase (Photinus pyralis), P08659. 360,000 tested, 6.9% active. purified FLuc, Km substrates, luminescence inhibition; note: nearly all actives have a fitted effect of over 55% in size
Target sequence (P08659 whole entry, looked up): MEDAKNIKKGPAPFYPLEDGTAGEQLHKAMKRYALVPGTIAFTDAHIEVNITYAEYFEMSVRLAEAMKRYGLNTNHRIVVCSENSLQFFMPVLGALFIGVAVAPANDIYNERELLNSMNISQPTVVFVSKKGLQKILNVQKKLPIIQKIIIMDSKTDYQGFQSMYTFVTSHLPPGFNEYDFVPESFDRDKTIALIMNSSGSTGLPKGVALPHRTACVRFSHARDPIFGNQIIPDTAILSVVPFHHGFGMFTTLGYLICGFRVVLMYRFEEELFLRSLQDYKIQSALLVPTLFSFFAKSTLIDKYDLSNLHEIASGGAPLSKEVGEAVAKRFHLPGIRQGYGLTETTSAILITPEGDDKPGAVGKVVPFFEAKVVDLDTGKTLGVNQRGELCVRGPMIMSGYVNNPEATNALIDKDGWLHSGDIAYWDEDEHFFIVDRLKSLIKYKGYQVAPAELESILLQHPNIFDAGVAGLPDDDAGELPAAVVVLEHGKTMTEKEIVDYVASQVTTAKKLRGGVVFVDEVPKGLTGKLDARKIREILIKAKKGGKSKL
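Purified P. pyralis luciferase, 10 nM final, with Km-level 10 uM D-luciferin and 10 uM ATP in 50 mM Tris acetate pH 7.5, 10 mM Mg acetate, 0.01% Tween-20, 0.05% BSA; 6-point qHTS titration about 60 µM downward; luminescence read.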
SMN2 splice enh = qHTS Assay for Enhancers of SMN2 Splice Variant Expression | HEK293 SMN2-luciferase splicing reporter, luminescence, 30-36 h | 210,000 tested, 2.8% active | AID 1458, 2008 | Potency, µM (highest dose often 46.1 µM), hits mostly activators; note: nearly all actives have a fitted effect of over 55% in size
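qHTS luciferase splicing reporter: luminescence rises when SMN2 exon 7 is included in transfected HEK293 cells. Compound exposure lasted 30-36 h at 37C, with 4.5 mM final sodium butyrate as control, followed by a ONE-Glo read.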
A number is an active result; 0 = inactive; ? = inconclusive; - = no result given; [ ] = dose if it differs, or a comment. Calls come from the whole dose curve; as a rule, active = well fitted curve in the direction sought with a large enough effect; inconclusive = small, poorly fitted or top-dose-only effect, or another doubt; inactive = no such curve, though single readings can be large; an effect the other way counts as inactive or inconclusive.

SMILES	NPC1 promoter act	ELG1 repair inh	ELG1 genotoxic	Rab9 prom act	FLuc counter	SMN2 splice enh
Nc1cc(Cl)c([N+](=O)[O-])cc1O	-	-	-	-	-	0
COc1ccc(-c2cc(C(C)=O)c(C)n2CCC(=O)Nc2cc(Cl)ccc2C)cc1	-	-	-	-	0	-
CN(Cc1cc(C(C)(C)C)cc(Br)c1O)Cc1cc(C(C)(C)C)cc(Br)c1O	-	-	-	-	-	0[9.22 µM]
COc1ccc(-c2cc3c(=O)n(CC(=O)NCCCc4ccccc4)ncn3n2)cc1	2.8µM	?	?	4µM	?	-
Cn1nc(C(C)(C)C)cc1C(=O)NNC(=O)c1cccc(Cl)c1	0	7.3µM	0	0	0	-
COc1ccc(OC)c(-c2csc(NC(=O)CN3C(=O)NC4(CCCC4)C3=O)n2)c1	0	0	0	0	0	-
Cc1cccc(OCc2ccc(-c3nc(C#N)c(NCCN(C)C)o3)o2)c1	-	-	-	-	0	-
C=CCc1cccc2cc(C(=O)Nc3cccc(C(=O)O)c3)c(=O)oc12	?	?	0	?	12µM	-
O=[N+]([O-])c1cc(-c2ccc(C(=S)N3CCOCC3)o2)ccc1Cl	0	?	0	0	15µM	0
COc1ccc(-n2c(-c3ccc(Br)cc3)c[n+]3c2SC(C)C3)cc1 (configuration not stated)	0	5.8µM	0	0	0	0
C#CCN1C(=O)S/C(=C\c2ccc(-c3ccc(C(=O)O)cc3C)o2)C1=O	1.12µM	?	?	2.51µM	7.57µM	-
Cc1ccccc1C(=O)Nc1ccc(NC(=O)c2cccs2)cc1	-	-	-	-	?	3.5µM
COC(=O)c1scc(-c2ccc(C)cc2)c1S(=O)(=O)N1CCN(c2cccc(Cl)c2)CC1	-	-	-	-	0	-
COc1cc(-c2nc(-c3ccc(NC(=O)c4ccc5c(c4)OCO5)cc3)no2)cc(OC)c1OC	0	?	13µM	0	?	0
COc1ccc(-n2c(/C=C/c3cccc(C(F)(F)F)c3)nc3ccccc3c2=O)cc1Cl	-	-	-	-	0	-
CC(C)(C)c1ccc(/C=N/NC(=O)c2ccccn2)cc1	0.32µM	?	?	0.89µM	0.38µM	-
O=C(O)c1cc(N/N=C/c2cccnc2)ccc1Cl	0	?	0	0	19µM	-
COc1ccc(/C=C(\C#N)C(=O)c2cccn2C)cc1	0	0	0	0	1.51µM	-
O=C(/C=C/c1cn(CC(O)CN2CCCCCC2)c2ccccc12)c1ccc(Br)cc1 (configuration not stated)	-	-	-	-	0	0
COc1cc(/C=N/NC(=O)c2cccc(C(=O)N/N=C/c3ccc(O)c(OC)c3)n2)ccc1O	0	0	0	0[1.84 µM]	0.85µM	-
O=C(Nc1ccc2c(c1)OCO2)c1cccc(F)c1	-	-	-	-	12µM	?
COc1ccc(-c2cc(C(=O)N3CCN(C(c4ccccc4)c4ccccc4)CC3)no2)cc1OC	0	0	0	0	0	0
CCN1CCN(C(c2ccc(F)cc2)c2sc3nc(-c4ccco4)nn3c2O)CC1 (configuration not stated)	-	-	-	-	0	-
Cc1cc(C(=O)Nc2sc(C)c(C)c2C#N)no1	0	?	11.2µM	0	19µM	-
Clc1ccc(Nc2nc(C3CC3)cs2)cc1	3.16µM	?	6.51µM	1.58µM	7.57µM	11.2µM
SMILES	NPC1 promoter act	ELG1 repair inh	ELG1 genotoxic	Rab9 prom act	FLuc counter	SMN2 splice enh
COc1ccc(-n2c(-c3ccccc3)c[n+]3c2CCC3)cc1	0	?	0	0	0	-
CCCC(=O)NC(=S)Nc1cccc(NC(=O)c2ccc(Cl)cc2Cl)c1	0	?	0	0	13µM	-
CC1=NN(C(N)=S)C(=O)C1N=Nc1ccccc1 (configuration not stated)	0	?	?	0	24µM	0
Cn1cc(Cl)c(C(=O)Nc2nc3ccccc3s2)n1	?	?	0.46µM	?	0.95µM	1.8µM
N=c1cc(C2(O)CCCCC2)n2c(nc3ccccc32)s1	0.28µM	?	0.58µM	0.28µM	0.67µM	0
COc1cc(C2NC(=O)c3c(sc4c3CCN(C)C4)N2)ccc1OC(=O)c1ccccc1 (configuration not stated)	-	-	-	-	?	0
Cc1ccccc1NC(=O)c1ccc2c(c1)OCCO2	?	?	?	?	0[2.3 µM]	?
CC(C)Oc1ccc(CNC(=O)CCCn2c(=O)c3cccn3c3ccccc32)cc1	-	-	-	-	0	-
CCOc1ccc(C(=O)Nc2onc3c2CCCC3)cc1	-	-	-	-	0.3µM	2.8µM
O=C(Nc1ccc(-n2cccn2)cc1)C1CCCCN1Cc1cccc2c1OCO2 (configuration not stated)	0	8.2µM	0[9.26 µM]	0	0	-
CC1=C(c2ccc(Cl)cc2)S(=O)(=O)NC1=NCCCN1CCN(c2cc(C)ccc2C)CC1	-	-	-	-	0	-
Cc1ccc2nc(-c3ccc(NC(=O)C(C)N4C(=O)c5ccccc5C4=O)cc3)sc2c1 (configuration not stated)	?	?	?	0	8.5µM	11µM
CCn1c(=O)cc(OCC(=O)NCCCN2CC(C)CC(C)C2)c2ccccc21 (configuration not stated)	0	?	16µM	0	0	?
Cc1ccc2nc(NC(=O)C3CCCN(S(=O)(=O)c4cccc5nsnc45)C3)sc2c1 (configuration not stated)	0	18µM	0	0	?	0
O=C1C(N2CCOCC2)=C(n2nnc3ccccc32)C(=O)c2ccccc21	0	2.6µM	0	0	0	0
Cc1ccc(OCCCSc2ncccn2)cc1C	?	?	?	?	15.1µM	20µM
CCOC(=O)CNC(=O)Nc1nnc(-c2ccc(OCC)cc2)o1	0	0	0	0	12µM	0
COc1cccc(NC(=O)/C=C/c2ccco2)c1	?	?	?	2.5µM	11µM	13µM
Cc1[nH]c2ccccc2c1C(=O)CSc1nc2cc(S(=O)(=O)N3CCCCC3)ccc2o1	0	15µM	0	0	0	0
O=C(c1ccccn1)N1CCN(S(=O)(=O)c2ccccc2)CC1	0	0	0	0	0	0
CCC(C)c1ccc(NC(=O)c2cccs2)cc1 (configuration not stated)	0.4µM	?	0.73µM	0.45µM	0.67µM	7.9µM
Cc1ccc(NC(=O)C(Cc2ccccc2)n2cccc2)cc1C (configuration not stated)	-	-	-	-	0	0
S=C(c1ccc(-c2cccc(Cl)c2)o1)N1CCCCC1	3.55µM	?	?	2.51µM	2.69µM	11.2µM
CS(=O)(=O)c1ccccc1-c1nc(-c2cccc(Cl)c2)no1	0	0	0	?	?	0
CN(C)S(=O)(=O)c1ccc(C(=O)NCc2ccccc2)cc1	0	0	0	0	0	0
SMILES	NPC1 promoter act	ELG1 repair inh	ELG1 genotoxic	Rab9 prom act	FLuc counter	SMN2 splice enh
COc1ccc(-n2c(-c3ccc(Br)cc3)c[n+]3c2CCCCC3)cc1	0	5.2µM	0	0	0	0
Cc1ccc(NC(=O)c2c(Cl)n(C)c3ccccc23)cc1	?	?	0	0	3.38µM	?
c1ccc(Nc2ccnc(Nc3ccccc3)n2)cc1	2.51µM	?	?	?	1.9µM	-
CCC(=O)N1CCc2cc(S(=O)(=O)NCCC(=O)Nc3ccc(OC)c(Cl)c3)ccc21	-	-	-	-	0	0
O=C(Nc1ccc(Cc2ccncc2)cc1)c1ccc(S(=O)(=O)N2CCOCC2)cc1	0	13µM	0	0	0	-
O=C(/C=C/Nc1ccccc1)c1ccccc1	0.56µM	?	?	1µM	0.34µM	11µM

Source: PubChem (National Center for Advancing Translational Sciences (NCATS))
